High-throughput results: PubChem, National Center for Advancing Translational Sciences (NCATS)
RGS12 GoLoco inh: blocks human Gai1 binding to RGS12 GoLoco peptide, red readout. actives 0.44% (n = 230,000). Gai1:RGS12 GoLoco peptide FP, rhodamine, 10 min. Potency, µM (series often up to 61.6 µM), for inactives: top-dose activity, negative = inhibition, actives largely listed as inhibitors. AID 880. P63096; active = well fitted inhibition curve with a large enough effect, not every such curve was filed as active; inactive = no such curve, though single readings can be large or run the other way; note: potency is the fitted concentration of half-maximal effect; % is set by controls: 0 for no effect and ±100 for the full control effect; nearly all actives have a fitted effect of over 30% in size
PNC inhibitor: inhibitors of perinucleolar compartment assembly; PC3M PTB-GFP, PNC prevalence imaging, 16 h; hits give low values; activity change (PNC), negative = inhibition, % at 10 µM; actives 3.1% (n = 140,000); AID 2417;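 active = readout at or below -70, meaning at least 70% loss of cells showing the perinucleolar compartment, a nuclear body marking cancer cells; inconclusive = readout between -30 and a set limit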;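 note: plate controls were DMSO wells for no effect and camptothecin positive control wells for full effect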
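Compounds are pinned in duplicate onto adhered PC3M cells stably expressing GFP-tagged PTB and incubated 16 h at 37 C. Cells are then fixed, nuclei stained with Hoechst, and PNC-positive cells counted.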
ALDH1A1 block: blocks purified human ALDH1A1 activity; P00352; Purified ALDH1A1, NADH fluorescence, propionaldehyde substrate; Potency, µM (top dose mostly 75.3 µM), for inactives: at the highest dose activity, negative = inhibition, actives largely listed as inhibitors; actives 7.3% (n = 220,000); active = well fitted inhibition curve with a large enough effect, not every such curve was filed as active; inconclusive = small, poorly fitted or top-dose-only effect, or another doubt; inactive = no such curve, though single readings can be large or run the other way;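 note: potency is the fitted concentration of half-maximal effect; plate controls were no enzyme wells and a reference inhibitor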
Target sequence (P00352 whole entry, looked up): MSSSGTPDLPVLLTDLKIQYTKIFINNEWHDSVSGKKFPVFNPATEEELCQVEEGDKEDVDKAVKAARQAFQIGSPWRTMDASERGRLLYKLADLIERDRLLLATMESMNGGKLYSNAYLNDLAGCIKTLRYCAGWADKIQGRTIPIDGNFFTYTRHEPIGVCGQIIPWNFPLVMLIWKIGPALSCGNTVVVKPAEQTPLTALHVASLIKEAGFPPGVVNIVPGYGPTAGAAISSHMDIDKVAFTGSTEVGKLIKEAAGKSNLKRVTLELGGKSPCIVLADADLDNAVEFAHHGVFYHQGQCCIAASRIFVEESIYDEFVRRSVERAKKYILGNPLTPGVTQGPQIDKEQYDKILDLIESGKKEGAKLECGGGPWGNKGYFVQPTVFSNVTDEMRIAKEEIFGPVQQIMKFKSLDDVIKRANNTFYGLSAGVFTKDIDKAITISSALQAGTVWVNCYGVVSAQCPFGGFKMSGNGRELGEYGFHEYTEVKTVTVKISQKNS
HTT ATP protect: cytoprotection in Huntington HTT-Q103 PC12 cell model; PC12 HTT-Q103 induced, cytoprotection, ATP luminescence, 40 h; actives 0.14% (n = 230,000); AID 1471; Potency, µM (doses to about 56.4 µM), for the others: cytoprotection (ATP increase), usual class: activators; note: potency is the fitted concentration of half-maximal effect; % of control where 0% means no effect; nearly all actives have a fitted effect of over 45% in size
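PC12 cells stably carrying ecdysone-inducible Htt exon 1 (Q103)–GFP were induced with 100 nM tebufenozide (final) alongside library compounds in a dose series. Cytoprotection was scored as retained ATP by ATPlite luminescence.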
HPGD block: blocks human HPGD enzyme activity; actives 4.3% (n = 150,000); AID 894; P15428; Potency, µM, without a hit: at the highest dose activity change, negative = inhibition, actives largely listed as inhibitors; purified HPGD, NADH fluorescence kinetic, PGE2 substrate; active = well fitted inhibition curve with a large enough effect, not every such curve was filed as active; inconclusive = small, poorly fitted or top-dose-only effect, or another doubt; inactive = no such curve, though single readings can be large or run the other way; note: potency is the fitted concentration of half-maximal effect; % is set by controls: 0 for no effect and ±100 for the full control effect
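NADH formation kinetics: reaction with 30 uM PGE2 and 1 mM NAD+ (final), 20 nM enzyme, Tris-HCl pH 8 with Tween 20, after 15 min compound preincubation at room temperature. Fluorescence change, last versus first of five reads.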
HTT aggregate: inhibitors of mutant huntingtin aggregate formation in PC12 cells; PC12 HttQ103-GFP aggregates, Acumen cytometry, 40 h; Potency, µM (titrated, usually from 46.1 µM), for inactives: at the highest dose activity change, negative = inhibition, usual class: inhibitors; actives 1.1% (n = 220,000); AID 1688; note: potency is the fitted concentration of half-maximal effect; % is set by controls: 0 for no effect and ±100 for the full control effect; nearly all actives have a fitted effect of over 60% in size
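Inducible Q103 Huntingtin exon 1–GFP PC12 line, 1500 cells/well in phenol red free DMEM with 5% equine and 5% calf serum. Tebufenozide 100 nM induced expression; compounds titrated; aggregates quantified by cytometry.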
* = called active by the depositor; ? = inconclusive; . = no result given; [ ] = remark or other dose. Compounds with a hit are over-represented: about 11% of the library has one in this group of screens. Unless noted, calls come from the whole dose curve; as a rule, active = well fitted curve in the direction sought with a large enough effect; inconclusive = small, poorly fitted or top-dose-only effect, or another doubt; inactive = no such curve, though single readings can be large; an effect the other way counts as inactive or inconclusive.

SMILES | RGS12 GoLoco inh | PNC inhibitor | ALDH1A1 block | HTT ATP protect | HPGD block | HTT aggregate
COc1ccc(C2CC(C(F)(F)F)n3ncc(C(=O)NCc4cccnc4)c3N2)cc1OC (stereo not given) | 3% | -82* | 0% | 0% | 0% | 5%
CCOc1cccc(C(=O)NC(=S)Nc2ccccc2)c1 | 0% | 7 | 18µM* | 1%[10 µM] | -20% | 24%
C/C(CC(=O)NC12CC3CC(CC(C3)C1)C2)=N\NC(=O)c1ccc(C)cc1 | 3% | . | 5% | 29%[10 µM] | . | 1%[9.22 µM]
COc1cccc(/C=N/NC(=O)CNC(=O)c2ccc3c(c2)OCCO3)c1O | 3% | -4 | -6% | 0%[10 µM] | -12% | 35µM*
N#Cc1ccc(CN2CCCC3(CCNCC3)C2)cc1 | 1% | . | -5% | 9% | -2% | .
CC(=O)N1CC(=O)N(Cc2ccccc2)/C(=C/c2ccccc2)C1=O | -6% | . | -7% | 3% | . | -3%
Cn1nc(-c2ccc(C(=O)O)cc2)c2ccccc2c1=O | -6% | 35 | 6% | -5% | 7.9µM* | 5%
CCN(Cc1ccccc1)C(=O)COc1cc(=O)n(CC)c2ccccc12 | -14% | 6 | ? | 23% | -24% | 15%[9.22 µM]
CCOC(=O)N1CCN(c2cc3[nH]c(=S)[nH]c3cc2F)CC1 | -6% | -91* | ? | -1%[0.074 µM] | ? | 8%
CCN(CC)S(=O)(=O)c1ccc(N2CCOCC2)c(NC(=O)c2cc(=O)[nH]c3ccccc23)c1 | -2% | . | 14µM* | -41% | . | 21%
Fc1c(F)c(F)c(N/N=C/c2c[nH]c3ccccc23)c(F)c1F | -17% | ? | 32µM* | -39%[10 µM] | -4% | ?
CCOC(=O)C1(CCOC)CCN(Cc2nc(C(C)C)cs2)CC1 | 5% | . | 9% | 14%[10 µM] | . | -4%[9.22 µM]
CC(=O)N1CCC2(CC1)CCN(c1ccccc1)CC2 | 0% | . | 4% | -61% | 2% | .
O=C1[C@H]2[C@H]3[C@H](O)[C@H](O)C/C(=N/OC[C@@H](O)COCc4ccco4)[C@@H]3CC[C@@H]2C(=O)N1c1cccc(Oc2ccccc2)c1 | . | . | -9%[13.5 µM] | 0%[10 µM] | . | .
O=C1Cc2ccccc2N1c1ccccc1 | 5% | -2 | -15% | -2%[0.074 µM] | 35µM* | 2%
O=C(NCCO)c1ccc2[nH]c3c(c2c1)CCCC3 | 3% | -18 | 4% | -27% | -11% | -3%
CN(C)S(=O)(=O)c1cccc(NC(=O)CCc2c[nH]c3ccccc23)c1 | 3% | . | ? | . | . | -9%
Cc1ccc(-c2nn(-c3ccccc3)cc2C(=O)O)o1 | 8% | . | ? | -14% | . | 12%
Cc1ccc(C(=O)CSc2cnc3ccccc3n2)cc1C | 47% | -5 | 22µM* | . | 22µM* | -3%
CC(C)c1nnc(NC(=O)C2CCCO2)s1 (stereo not given) | 4% | . | 3.8µM* | ? | . | ?
CCOC(=O)CC(=O)CSc1ncnc2c1oc1ccccc12 | -6% | 11 | -6% | -12% | 14µM* | -9%
O=C(NC1CCCC1)c1nc2c(nnn2Cc2ccccc2Cl)c(=O)[nH]1 | 25% | 20 | -2% | -6%[10 µM] | ? | -16%
O=C(COC(=O)c1cc(-c2ccccc2)nc2ccccc12)Nc1ccc2c(c1)OCO2 | -13% | 14 | 10% | 8%[1.9 µM] | -7% | 4%
CC(=O)Nc1ccc(NC(=O)CSc2nnc(CNc3ccc(F)cc3)n2CC2CCCO2)cc1 (stereo not given) | 4% | . | -9% | 30%[10 µM] | . | 9%
Cc1ccc(S(=O)(=O)CCC(=O)OCc2ccc(S(=O)(=O)C(C)C)cc2)cc1 | 15% | . | 2.5µM* | -41% | . | -10%[9.22 µM]
SMILES | RGS12 GoLoco inh | PNC inhibitor | ALDH1A1 block | HTT ATP protect | HPGD block | HTT aggregate
COC(=O)C1=C(C(=O)OC)[C@@H]2N(C)c3ccc(OC)cc3[C@@]23C[C@@H](C(=O)OC)N(S(=O)(=O)c2ccc(C#N)cc2)C3=N1 | 9%[14.2 µM] | . | 4%[13.5 µM] | -15%[10 µM] | 1% | .
CSC1=NSC2=NC(=O)/C(=C/c3coc4ccc(O)cc4c3=O)C(=N)N12 | 67% | ? | ? | . | 22µM* | -1%
COc1ccc(OC)c(/C=N/NC(=O)c2ccc3nc[nH]c3c2)c1 | 16% | . | ? | -6%[10 µM] | . | -8%[9.22 µM]
Cc1cc2nc(N)sc2cc1C | 2% | -91* | -1% | -44% | -12% | 1%
CCOc1ccc(N2CSC3=C(C#N)C(c4ccco4)CC(=O)N3C2)cc1 (stereo not given) | 13% | 53 | 4.5µM* | -8% | 10µM* | 15%
O=C1c2ccccc2C(=O)N1CCCSc1nc2ccccc2o1 | 3% | -10 | ? | 3%[10 µM] | 20µM* | 6%
COC(=O)c1ccc(NC(=O)CN(C)S(=O)(=O)c2ccc(OC)c(C)c2)cc1 | 9% | ? | ? | 4%[10 µM] | -22% | 1.3µM*
C[C@H](C[C@H](N)C(=O)O)C(=O)O | 6% | . | 1% | -2% | -5% | .
COc1ccccc1-n1c(-c2ccccc2)c[n+]2c1CCc1ccccc1-2 | 2% | . | 5% | -87% | . | 2.2µM*
Cc1ccc(SCN2CCCCC2)cc1 (tested in a mixture with another compound) | 6%[14.2 µM] | . | 3%[13.5 µM] | 8%[10 µM] | -14% | .
COc1ccc(CNc2nc(-c3c(C)noc3C)nc3ccccc23)c(OC)c1 | 7% | . | ? | -52% | . | .
NCc1ccc(C(=O)O)cc1 | 2%[14.2 µM] | . | -2%[13.5 µM] | 5%[10 µM] | -1% | .
CSc1ccc(/C=C/C(=O)NC(=O)c2ccccc2O)cc1 | 10% | . | -15% | -81% | . | -4%[9.22 µM]
CNc1ccc(S(=O)(=O)NCC(=O)OCC(=O)Nc2cccc(Cl)c2Cl)cc1[N+](=O)[O-] | -17% | 0 | ? | . | -16% | -29%
